Results as given in the supplement of paper PMC10981050.
Values joined by “and” are separate entries in the source; they are usually repeats but may differ in a detail not shown here. Equal values may be shown once. Where a name gives a salt, the structure may show the parent alone.

Experiments:
Assay in all cases: cell viability relative to vehicle control; higher = less cytotoxic
Conditions in all cases: 10 µM
K562 = test system: K562
Outline: (§1)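 CRISPR-edited mutant clones and isogenic wild-type clones from four leukaemia lines were screened against Selleck bioactive, kinase and epigenetic probe libraries, with identity-inconsistent compounds excluded. Each compound was acoustically dispensed at a single 10 µM dose into 384-well plates holding 2000 cells in 50 µL medium per well. After 48 h the supernatant was removed and CellTiter-Glo luminescence was read. Viability was expressed as percent of the on-plate vehicle control and analysed in Genedata Screener.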

MARIMO = test system: MARIMO
Outline: as §1

MOLM14 = test system: MOLM14
Outline: as §1

OCI-AML2 = test system: OCI-AML2
Outline: as §1

O=S(=O)(NC1CCCCC1)c1ccc2c(c1)C(=NO)c1cc(S(=O)(=O)NC3CCCCC3)ccc1-2
cell viability (K562; SRSF2 genotype: SRSF2 P95H/wt): 80.3% and 92.9%
cell viability (K562; SRSF2 genotype: SRSF2 wt/wt): 92.3%
cell viability (MARIMO; SRSF2 genotype: SRSF2 P95H/wt): 4.08%
cell viability (MARIMO; SRSF2 genotype: SRSF2 wt/wt): 57.4%
cell viability (MOLM14; SRSF2 genotype: SRSF2 P95H/wt): 11.1%
cell viability (MOLM14; SRSF2 genotype: SRSF2 wt/wt): 70.7%
cell viability (OCI-AML2; SRSF2 genotype: P95H/wt): 0.52%
cell viability (OCI-AML2; SRSF2 genotype: wt/wt): 0.59%

O=C(O)c1cc(C(=O)O)c2c(n1)C(=O)C(=O)c1cc(C(=O)O)[nH]c1-2 [Pyrroloquinoline Quinone Disodium Salt]
cell viability (K562; SRSF2 genotype: SRSF2 P95H/wt): 101% and 95.6%
cell viability (K562; SRSF2 genotype: SRSF2 wt/wt): 98.9%
cell viability (MARIMO; SRSF2 genotype: SRSF2 P95H/wt): 94.1%
cell viability (MARIMO; SRSF2 genotype: SRSF2 wt/wt): 106%
cell viability (MOLM14; SRSF2 genotype: SRSF2 P95H/wt): 88.8%
cell viability (MOLM14; SRSF2 genotype: SRSF2 wt/wt): 107%
cell viability (OCI-AML2; SRSF2 genotype: P95H/wt): 106%
cell viability (OCI-AML2; SRSF2 genotype: wt/wt): 99.4%

C[C@@H]1CC[C@@]2(OC1)O[C@H]1C[C@H]3[C@@H]4CC=C5C[C@@H](O[C@@H]6O[C@H](CO)[C@@H](O[C@@H]7O[C@@H](C)[C@H](O[C@@H]8O[C@@H](C)[C@H](O)[C@@H](O)[C@H]8O)[C@@H](O)[C@H]7O)[C@H](O)[C@H]6O[C@@H]6O[C@@H](C)[C@H](O)[C@@H](O)[C@H]6O)CC[C@]5(C)[C@H]4CC[C@]3(C)[C@@]1(O)[C@@H]2C [Chonglou Saponin VII]
cell viability (K562; SRSF2 genotype: SRSF2 P95H/wt): 0.5% and 0.49%
cell viability (K562; SRSF2 genotype: SRSF2 wt/wt): 0.46%
cell viability (MARIMO; SRSF2 genotype: SRSF2 P95H/wt): 0.43%
cell viability (MARIMO; SRSF2 genotype: SRSF2 wt/wt): 0.55%
cell viability (MOLM14; SRSF2 genotype: SRSF2 P95H/wt): 0.44%
cell viability (MOLM14; SRSF2 genotype: SRSF2 wt/wt): 0.46%
cell viability (OCI-AML2; SRSF2 genotype: P95H/wt): 0.37%
cell viability (OCI-AML2; SRSF2 genotype: wt/wt): 0.47%

CC(C)(C)NCC(O)c1ccc(O)c(CO)c1 (stereo not drawn) [Salbutamol]
cell viability (K562; SRSF2 genotype: SRSF2 P95H/wt): 104% and 102%
cell viability (K562; SRSF2 genotype: SRSF2 wt/wt): 110%
cell viability (MARIMO; SRSF2 genotype: SRSF2 P95H/wt): 108%
cell viability (MARIMO; SRSF2 genotype: SRSF2 wt/wt): 107%
cell viability (MOLM14; SRSF2 genotype: SRSF2 P95H/wt): 99.4%
cell viability (MOLM14; SRSF2 genotype: SRSF2 wt/wt): 106%
cell viability (OCI-AML2; SRSF2 genotype: P95H/wt): 101%
cell viability (OCI-AML2; SRSF2 genotype: wt/wt): 97.1%

C=C(C)[C@@H]1CC[C@]2(C)CC[C@]3(C)[C@H](CC[C@@H]4[C@@]5(C)CC[C@H](O)C(C)(C)[C@@H]5CC[C@]43C)[C@@H]12 [Lupeol]
cell viability (K562; SRSF2 genotype: SRSF2 P95H/wt): 106%
cell viability (K562; SRSF2 genotype: SRSF2 wt/wt): 113%
cell viability (MARIMO; SRSF2 genotype: SRSF2 P95H/wt): 109%
cell viability (MARIMO; SRSF2 genotype: SRSF2 wt/wt): 108%
cell viability (MOLM14; SRSF2 genotype: SRSF2 P95H/wt): 105%
cell viability (MOLM14; SRSF2 genotype: SRSF2 wt/wt): 109%
cell viability (OCI-AML2; SRSF2 genotype: P95H/wt): 108%
cell viability (OCI-AML2; SRSF2 genotype: wt/wt): 108%

C[C@H]1[C@@H](O)O[C@@H]2O[C@@]3(C)CC[C@H]4[C@H](C)CC[C@@H]1[C@@]24OO3 [Dihydroartemisinin (DHA)]
cell viability (K562; SRSF2 genotype: SRSF2 P95H/wt): 37.7% and 30.4%
cell viability (K562; SRSF2 genotype: SRSF2 wt/wt): 28.8%
cell viability (MARIMO; SRSF2 genotype: SRSF2 P95H/wt): 25%
cell viability (MARIMO; SRSF2 genotype: SRSF2 wt/wt): 29.9%
cell viability (MOLM14; SRSF2 genotype: SRSF2 P95H/wt): 22.1%
cell viability (MOLM14; SRSF2 genotype: SRSF2 wt/wt): 9.71%
cell viability (OCI-AML2; SRSF2 genotype: P95H/wt): 0.58%
cell viability (OCI-AML2; SRSF2 genotype: wt/wt): 7.67%

CC(=O)c1ccc(O)c(C(=O)O)c1 [5-Acetylsalicylic acid]
cell viability (K562; SRSF2 genotype: SRSF2 P95H/wt): 110% and 106%
cell viability (K562; SRSF2 genotype: SRSF2 wt/wt): 98%
cell viability (MARIMO; SRSF2 genotype: SRSF2 P95H/wt): 106%
cell viability (MARIMO; SRSF2 genotype: SRSF2 wt/wt): 112%
cell viability (MOLM14; SRSF2 genotype: SRSF2 P95H/wt): 101%
cell viability (MOLM14; SRSF2 genotype: SRSF2 wt/wt): 107%
cell viability (OCI-AML2; SRSF2 genotype: P95H/wt): 102%
cell viability (OCI-AML2; SRSF2 genotype: wt/wt): 105%

O=C([O-])[O-].[Li+].[Li+] [Lithium carbonate]
cell viability (K562; SRSF2 genotype: SRSF2 P95H/wt): 111% and 113%
cell viability (K562; SRSF2 genotype: SRSF2 wt/wt): 108%
cell viability (MARIMO; SRSF2 genotype: SRSF2 P95H/wt): 99.6%
cell viability (MARIMO; SRSF2 genotype: SRSF2 wt/wt): 112%
cell viability (MOLM14; SRSF2 genotype: SRSF2 P95H/wt): 105%
cell viability (MOLM14; SRSF2 genotype: SRSF2 wt/wt): 108%
cell viability (OCI-AML2; SRSF2 genotype: P95H/wt): 117%
cell viability (OCI-AML2; SRSF2 genotype: wt/wt): 96.9%

NC(=O)C1CCCc2c1[nH]c1ccc(Cl)cc21 (stereo not drawn)
cell viability (K562; SRSF2 genotype: SRSF2 P95H/wt): 97% and 96%
cell viability (K562; SRSF2 genotype: SRSF2 wt/wt): 105%
cell viability (MARIMO; SRSF2 genotype: SRSF2 P95H/wt): 89%
cell viability (MARIMO; SRSF2 genotype: SRSF2 wt/wt): 102%
cell viability (MOLM14; SRSF2 genotype: SRSF2 P95H/wt): 96%
cell viability (MOLM14; SRSF2 genotype: SRSF2 wt/wt): 99.6%
cell viability (OCI-AML2; SRSF2 genotype: P95H/wt): 91.2%
cell viability (OCI-AML2; SRSF2 genotype: wt/wt): 92.2%

CC(=O)OC1CCC2C3CCc4cc(O)ccc4C3CCC12C (stereo not drawn)
cell viability (K562; SRSF2 genotype: SRSF2 P95H/wt): 96.5% and 85%
cell viability (K562; SRSF2 genotype: SRSF2 wt/wt): 90.6%
cell viability (MARIMO; SRSF2 genotype: SRSF2 P95H/wt): 85.8%
cell viability (MARIMO; SRSF2 genotype: SRSF2 wt/wt): 98.9%
cell viability (MOLM14; SRSF2 genotype: SRSF2 P95H/wt): 96.9%
cell viability (MOLM14; SRSF2 genotype: SRSF2 wt/wt): 96.2%
cell viability (OCI-AML2; SRSF2 genotype: P95H/wt): 87.7%
cell viability (OCI-AML2; SRSF2 genotype: wt/wt): 96.1%

CC(C)C[C@H](NC(=O)[C@H]1O[C@@H]1C(=O)O)C(=O)NCCCCN=C(N)N
cell viability (K562; SRSF2 genotype: SRSF2 P95H/wt): 106% and 111%
cell viability (K562; SRSF2 genotype: SRSF2 wt/wt): 114%
cell viability (MARIMO; SRSF2 genotype: SRSF2 P95H/wt): 99.6%
cell viability (MARIMO; SRSF2 genotype: SRSF2 wt/wt): 104%
cell viability (MOLM14; SRSF2 genotype: SRSF2 P95H/wt): 101%
cell viability (MOLM14; SRSF2 genotype: SRSF2 wt/wt): 104%
cell viability (OCI-AML2; SRSF2 genotype: P95H/wt): 108%
cell viability (OCI-AML2; SRSF2 genotype: wt/wt): 115%
